Measured values taken from PubChem BioAssay (NCI).
“And” between values parts separate entries of the source, which are not always exact repeats. Identical values can stand only once. This is part of a sample that, as a whole, favours compounds with a hit. Of some 79,000 tested, about 15% had one in any assay. The source made the active and inactive calls. No stated cut-off is given here; in the data, active means growth inhibition above about 70%; inactive means the rest.

Columns and labels:
[1] = NCI Yeast Anticancer Drug Screen. Data for the rad50 strain (AID 155);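 further: 0% = growth of vehicle-only cultures of the same strain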; conditions: S. cerevisiae rad50 strain growth inhibition, hits give high values
How it was run: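 Yeast carrying a defined DNA repair defect were exposed to test compounds, and growth was compared with vehicle-treated controls to give percent inhibition.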

[2] = NCI Yeast Anticancer Drug Screen. Data for the mec2-1 strain (AID 157); conditions: S. cerevisiae mec2-1 strain, hits give high values
How it was run: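 Yeast mec2-1 mutant treated with compound. Readout: growth inhibition vs vehicle controls.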

[3] = NCI Yeast Anticancer Drug Screen. Data for the sgs1 mgt1 strain (AID 161);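 further: 0% = growth of cultures given vehicle only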; conditions: S. cerevisiae sgs1 mgt1 strain, hits give high values
How it was run: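 Inhibition of yeast growth, normalised to vehicle-treated controls, is reported for a strain bearing genetic alterations in DNA damage repair.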

[4] = NCI Yeast Anticancer Drug Screen. Data for the cln2 rad14 strain (AID 165);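 further: 0% = growth equal to vehicle treated cultures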; conditions: S. cerevisiae cln2 rad14 strain, hits give high values
How it was run: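 cln2 rad14 yeast strain; compound exposure; growth inhibition read vs vehicle controls.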

[5] = NCI Yeast Anticancer Drug Screen. Data for the bub3 strain (AID 167); conditions: S. cerevisiae bub3 mutant strain, hits give high values
How it was run: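 Compounds were applied to a genetically altered yeast strain carrying a cell-cycle control defect. Growth inhibition was scored against vehicle-treated controls.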

[6] = NCI Yeast Anticancer Drug Screen. Data for the mlh1 rad18 strain (AID 175); conditions: S. cerevisiae mlh1 rad18 strain growth inhibition, hits give high values
How it was run: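 Yeast w/ defined DNA-repair lesions; compound exposure; growth vs vehicle controls → % inhibition.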

[7] = at 5.0 µM (retest, dose inferred, filed as 0.5)
[8] = at 50.0 µM (retest, dose inferred, filed as 5.0)

Measured: growth inhibition

CC(=O)O[C@H]1CC[C@H]2[C@@H]3CC[C@H]4CC(=O)CC[C@@H]4[C@H]3CC[C@]12C
active: [3]; at 50.0 µM 88.6%
inactive: [1]; [7] -2% | [1]; [8] -19% | [1]; at 50.0 µM 11% | [2]; [7] -2% | [2]; [8] -9% | [2]; at 50.0 µM 10.8% | [3]; [7] -2% | [3]; [8] -10% | [4]; [7] -14% | [4]; [8] -6% | [4]; at 50.0 µM 1.15% | [5]; [7] 4% | [5]; [8] 7% | [5]; at 50.0 µM 61.5% | [6]; [7] -1% | [6]; [8] -7% | [6]; at 50.0 µM -1.35%

CN(C)C(=S)[S][Sb]([c]1ccccc1)[c]1ccccc1
active: [1]; [7] 97% | [1]; [8] 99% | [1]; at 50.0 µM 70.6% | [2]; [7] 99% | [2]; [8] 99% | [2]; at 50.0 µM 83.5% | [3]; [7] 93% | [3]; [8] 99% | [3]; at 50.0 µM 90.3% | [4]; [7] 89% | [4]; [8] 97% | [5]; [7] 98% | [5]; [8] 75% | [5]; at 50.0 µM 98.3% | [6]; [7] 99% | [6]; [8] 99% | [6]; at 50.0 µM 90.5%
inactive: [4]; at 50.0 µM 57.1%

Cc1cc(N(C)C)c2ccccc2[n+]1CCCCCCCCCC[n+]1c(C)cc(N(C)C)c2ccccc21
active: [1]; [7] 92% | [1]; [8] 98% | [1]; at 50.0 µM 89.1% | [2]; [7] 98% | [2]; [8] 99% | [2]; at 50.0 µM 91.8% | [3]; [7] 95% | [3]; [8] 99% | [3]; at 50.0 µM 88.8% | [4]; [7] 87% | [4]; [8] 96% | [4]; at 50.0 µM 91% | [5]; [7] 94% | [5]; [8] 98% | [5]; at 50.0 µM 89.5% | [6]; [7] 97% | [6]; [8] 99% | [6]; at 50.0 µM 91.8%

CC(C)C1=CC23CCC4C(C)(C(=O)O)CCCC4(C)C2CC1OO3 (configuration not stated)
inactive: [1]; [7] 37% | [2]; [7] 10% | [3]; [7] 17% | [4]; [7] 1% | [5]; [7] -3% | [6]; [7] 27%
active: [1]; [8] 91% | [1]; at 50.0 µM 98.2% and 98.8% | [2]; [8] 94% | [2]; at 50.0 µM 93.1% and 98.8% | [3]; [8] 84% | [3]; at 50.0 µM 98.2% and 98.9% | [4]; [8] 78% | [4]; at 50.0 µM 97% and 90.4% | [5]; [8] 80% | [5]; at 50.0 µM 98% and 99.5% | [6]; [8] 89% | [6]; at 50.0 µM 98.5% and 95.2%

CCCCCCCC1(c2ccc(N)cc2)CCC(=O)NC1=O (configuration not stated)
active: [1]; at 50.0 µM 73% | [3]; [8] 96%
inactive: [1]; [7] 31% | [1]; [8] 36% | [2]; [7] 0% | [2]; [8] 61% | [2]; at 50.0 µM 27.9% | [3]; [7] 8% | [3]; at 50.0 µM 54.2% | [4]; [7] -8% | [4]; [8] 26% | [4]; at 50.0 µM 33.8% | [5]; [7] 0% | [5]; [8] 21% | [5]; at 50.0 µM 56% | [6]; [7] -2% | [6]; [8] 35% | [6]; at 50.0 µM 37.1%

C[N+](C)=C1C=CC(=C2C=CSC=C2)C=C1
active: [5]; [8] 72% | [5]; at 50.0 µM 79.2% | [6]; at 50.0 µM 89.8%
inactive: [1]; [7] 22% | [1]; [8] 45% | [1]; at 50.0 µM 11.1% | [2]; [7] 27% | [2]; [8] 36% | [2]; at 50.0 µM 10.3% | [3]; [7] 20% | [3]; [8] 46% | [3]; at 50.0 µM 59.8% | [4]; [7] 29% | [4]; [8] 45% | [4]; at 50.0 µM 25% | [5]; [7] 17% | [6]; [7] 26% | [6]; [8] 52%

[Ni+2].[O-][Cl+3]([O-])([O-])O.c1ccc([PH+](CC[PH+](c2ccccc2)c2ccccc2)c2ccccc2)cc1.c1ccc([PH+](CC[PH+](c2ccccc2)c2ccccc2)c2ccccc2)cc1
active: [6]; at 50.0 µM 72%
inactive: [1]; [7] 4% | [1]; [8] 13% | [1]; at 50.0 µM 48.6% | [2]; [7] -1% | [2]; [8] 12% | [2]; at 50.0 µM 41.8% | [3]; [7] 1% | [3]; [8] 32% | [3]; at 50.0 µM 59.2% | [4]; [7] 3% | [4]; [8] -3% | [4]; at 50.0 µM 9.05% | [5]; [7] 4% | [5]; [8] 31% | [5]; at 50.0 µM 43.9% | [6]; [7] 3% | [6]; [8] 26%

O=P(CP(=O)(c1ccccc1)c1ccccc1)(c1ccccc1)c1ccccc1.[CH3][Sn]([CH3])([Cl])[Cl]
active: [2]; at 50.0 µM 89.3%
inactive: [1]; [7] 6% | [1]; [8] 27% | [1]; at 50.0 µM 21.4% | [2]; [7] 21% | [2]; [8] 9% | [3]; [7] 5% | [3]; [8] 8% | [3]; at 50.0 µM 22.9% | [4]; [7] 3% | [4]; [8] -12% | [4]; at 50.0 µM 8.35% | [5]; [7] 0% | [5]; [8] 8% | [5]; at 50.0 µM 4.25% | [6]; [7] 2% | [6]; [8] 15% | [6]; at 50.0 µM 19.4%

CC/C(=C\c1ccc(Cl)cc1)[N+](=O)[O-]
active: [1]; [8] 99% | [2]; [8] 99% | [3]; [8] 99% | [4]; [8] 99% | [5]; [8] 99% | [6]; [8] 99%
inactive: [1]; [7] 34% | [1]; at 50.0 µM 13.1% | [2]; [7] 12% | [2]; at 50.0 µM -3.1% | [3]; [7] 14% | [3]; at 50.0 µM 53.1% | [4]; [7] 7% | [4]; at 50.0 µM -5.45% | [5]; [7] 25% | [5]; at 50.0 µM 4.95% | [6]; [7] 13% | [6]; at 50.0 µM 8.15%
